Reference: PubChem BioAssay (NCI)
About 79,000 compounds went through this panel and 15% of them were active in at least one assay; those are over-represented in the sample as a whole. Rule as the data show it: active = growth inhibition above about 70%; inactive = the rest.

Key:
[1] = NCI Yeast Anticancer Drug Screen. Data for the rad50 strain (AID 155);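 also: 0% = growth of vehicle-only cultures of the same strain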; details: S. cerevisiae rad50 strain growth inhibition; at 50.0 µM; active compounds read high
How it was run: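 Yeast carrying a defined DNA repair defect were exposed to test compounds, and growth was compared with vehicle-treated controls to give percent inhibition.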

[2] = NCI Yeast Anticancer Drug Screen. Data for the mec2-1 strain (AID 157); details: S. cerevisiae mec2-1 strain, at 50.0 µM, active compounds read high
How it was run: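 Yeast mec2-1 mutant treated with compound. Readout: growth inhibition vs vehicle controls.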

[3] = NCI Yeast Anticancer Drug Screen. Data for the sgs1 mgt1 strain (AID 161);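 also: 0% = growth of cultures given vehicle only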; details: S. cerevisiae sgs1 mgt1 strain, at 50.0 µM, active compounds read high
How it was run: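 Inhibition of yeast growth, normalised to vehicle-treated controls, is reported for a strain bearing genetic alterations in DNA damage repair.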

[4] = NCI Yeast Anticancer Drug Screen. Data for the cln2 rad14 strain (AID 165);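 also: 0% = growth equal to vehicle treated cultures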; details: S. cerevisiae cln2 rad14 strain, at 50.0 µM, active compounds read high
How it was run: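 cln2 rad14 yeast strain; compound exposure; growth inhibition read vs vehicle controls.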

[5] = NCI Yeast Anticancer Drug Screen. Data for the bub3 strain (AID 167); details: S. cerevisiae bub3 mutant strain, at 50.0 µM, active compounds read high
How it was run: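 Compounds were applied to a genetically altered yeast strain carrying a cell-cycle control defect. Growth inhibition was scored against vehicle-treated controls.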

[6] = NCI Yeast Anticancer Drug Screen. Data for the mlh1 rad18 strain (AID 175); details: S. cerevisiae mlh1 rad18 strain growth inhibition; at 50.0 µM; active compounds read high
How it was run: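 Yeast w/ defined DNA-repair lesions; compound exposure; growth vs vehicle controls → % inhibition.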

Measured: growth inhibition

CCc1nc(N)nc(N)c1-c1ccc2c(c1)nnn2CCc1ccccc1
inactive: [1] 11.2% | [2] 0.1% | [3] 3.6% | [4] 10.7% | [5] 5.05% | [6] 16.1%

CNC(=O)Sc1ccc(C)c([N+](C)(C)C)c1
inactive: [1] 10.1% | [2] 5.6% | [3] 9% | [4] -9.6% | [5] 18.1% | [6] 18.5%

CSc1nc2c(cnn2C)c(=O)[nH]1
inactive: [1] 14.7% | [2] -1.95% | [3] 3.3% | [4] -4.55% | [5] 10.5% | [6] 24.6%

CC(C)(C)c1ccc(OCCOCCCl)c(Cl)c1
inactive: [1] 17.1% | [2] 15.4% | [3] 14.6% | [4] -19.9% | [5] 8.65% | [6] 15.2%

O=[N+]([O-])c1ccc2nc(/C=C(\O)c3ccccc3)c(/C=C(\O)c3ccc(Cl)cc3)nc2c1
inactive: [1] -10.1% | [2] -28.2% | [3] -52.5% | [4] -66.3% | [5] -62.1% | [6] -31.2%

Cc1nc2ccccc2c(=O)n1-c1ccc(-c2nnc(Sc3nnc(-c4ccc(-n5c(C)nc6ccccc6c5=O)cc4)n3-c3ccccc3)n2-c2ccccc2)cc1
inactive: [1] 16.6% | [2] -3.35% | [3] 8.2% | [4] -17.6% | [5] 11.3% | [6] 30.1%

COc1ccc(OC)c(NC(C)=O)c1
inactive: [1] -30.4% | [2] -12.2% | [3] -16.3% | [4] -3.05% | [5] -24.4% | [6] -8.55%

Cc1cnc2[nH]c(-c3ccccc3)cc(=O)c2c1
inactive: [1] -6.7% | [2] -12.6% | [3] -0.9% | [4] -23.2% | [5] -8.25% | [6] -48.5%

CCOC(=O)c1[nH]c(CC(=O)O)c(C(=O)OC)c1C
inactive: [1] 8.25% | [2] 14.8% | [3] 19.1% | [4] -3.5% | [5] 26.5% | [6] 7.3%

CCC(O)(C#CCl)CC
inactive: [1] 11.6% | [2] -10.9% | [3] 10% | [4] 10.2% | [5] -29.1% | [6] 11.1%

N#Cc1ccc(NN=NCCCCCl)cc1
inactive: [1] 8.85% | [2] -8.3% | [3] 14.8% | [4] 3.05% | [5] -6.7% | [6] 2.6%

Clc1ccc(NC2=NCCN=C(Nc3ccc(Cl)c(Cl)c3)SS2)cc1Cl
inactive: [1] -26.9% | [2] -21.4% | [3] -14.7% | [4] -14.1% | [5] -28.1% | [6] -33.6%

CCC(C)C=O (configuration not stated)
inactive: [1] 3.9% | [2] -6.3% | [3] -9.2% | [4] 2.2% | [5] 10.4% | [6] -8.3%

CCOC(=O)CCN1C(=O)C(=O)N(c2ccc(OC)cc2)C1=S
inactive: [1] -7% | [2] -6.6% | [3] 3.75% | [4] -57.1% | [5] 5% | [6] -5.6%

CS/C1=C(\c2ccc(C)cc2)N(c2ccccc2)C(=O)C(=O)N(c2ccccc2)/C(c2ccc(C)cc2)=C(/SC)SS1
inactive: [1] 12.2% | [2] -27.1% | [3] 2.9% | [4] 3% | [5] 8% | [6] 12.5%

Nc1cccc(N)n1.[Cu+2]
inactive: [1] -20.1% | [2] -12.1% | [3] -13.8% | [4] -13.2% | [5] -15% | [6] -14.2%

Cc1cc(C)c(NC(=O)CC#N)cc1C
inactive: [1] -5% | [2] -12.6% | [3] -17.4% | [4] -51.4% | [5] -1.35% | [6] -6.6%

CCOC(=O)/C(C#N)=C(O)/C(=C\c1ccc(Br)cc1)NC(=O)c1ccccc1
inactive: [1] -29.9% | [2] -12.9% | [3] -24.2% | [4] 13.2% | [5] -4.25% | [6] -15.1%

CCCCOC(=O)NC(=O)c1cc2cc(Br)cc(Br)c2oc1=O
inactive: [1] -2% | [2] 25.8% | [3] 0.3% | [4] -7.05% | [5] -1.2% | [6] -17.2%

NC(=O)C1CCCCC1C(N)=O (configuration not stated)
inactive: [1] -15% | [2] -20.1% | [3] -25.6% | [4] -29.5% | [5] -27.8% | [6] -15.3%

CCCCCC(O)C(C)C (configuration not stated)
inactive: [1] 1.5% | [2] -2.55% | [3] -8.65% | [4] -36.8% | [5] 15.7% | [6] 6.8%

CCCCCCP(=O)(CCCC)CCCC
inactive: [1] 38.1% | [2] 11.9% | [3] 41.2% | [4] -20.9% | [5] -12% | [6] -0.2%
